# Experimental data taken from PubChem BioAssay (NCI).
# The panel holds about 83,000 compounds, 20% with a hit somewhere; the sample as a whole holds those more often.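 A percent growth of 40 corresponds to 60% growth inhibition; 0 means no net growth; -100 means all cells died. Active threshold: below 10.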 Values without a mark were called inactive. Calls of active or inactive are those of the source.
# Assays:
# Test in all cases: NCI-60 one-dose screen, 48 h (100 = growth as untreated, 0 = no growth, -100 = all killed)
# Settings in all cases: 10 µM
# BT-549 breast = system: BT-549 breast
# MDA-MB-435 melanoma = system: MDA-MB-435 melanoma
# SW-620 colon = system: SW-620 colon
# MCF7 breast = system: MCF7 breast
# HCT-116 colon = system: HCT-116 colon
# HCC-2998 colon = system: HCC-2998 colon
Compound,growth (BT-549 breast),growth (MDA-MB-435 melanoma),growth (SW-620 colon),growth (MCF7 breast),growth (HCT-116 colon),growth (HCC-2998 colon)
N=C(N)c1ccc(-c2ccc(-c3ccccc3)o2)nc1,101%,81.4%,86.7%,72.3%,76.6%,27.5%
CC(=O)N1C/C(=C/c2ccc(Cl)cc2)C(=O)/C(=C/c2ccc(Cl)cc2)C1,-27.2% (active),-50.3% (active),-62.4% (active),-48.4% (active),-66.4% (active),-85.1% (active)
COc1cc(Nc2ncnc(Nc3ccc4c(n3)NC(=O)C(C)(C)O4)n2)cc(OC)c1OC,33.7%,16.6%,32.9%,21.9%,24.2%,79.1%
CCOC(=O)N1C/C(=C/c2ccc(OC)cc2)C(=O)/C(=C/c2ccc(OC)cc2)C1,-12.8% (active),-33.4% (active),-38.7% (active),-5.59% (active),-82.8% (active),-92.5% (active)
O=C1/C(=C\c2ccc(Cl)cc2)CN(C(=S)Nc2ccccc2)C/C1=C\c1ccc(Cl)cc1,-66.6% (active),-82.1% (active),-84.9% (active),-83.9% (active),-62.8% (active),-89% (active)
C#Cc1ccc(-n2c(/C=C/c3ccc4ccccc4c3)nc3ncccc3c2=O)cc1,52.4%,12.8%,19.2%,18.6%,21%,31.1%
Cc1[nH]nc2c1C(c1cnn(C)c1)C(C#N)=C(N)O2 (centres undefined),102%,101%,102%,98%,104%,110%
C#Cc1ccc(-n2c(/C=C/c3ccc(O)cc3)nc3ncccc3c2=O)cc1,74.9%,-45.5% (active),34.5%,10.5%,48.5%,93%
COc1cc(NC(=O)CCSc2nc3ccc(Cl)cc3c(=O)n2Cc2ccccc2)cc(OC)c1OC,73%,89%,86.2%,70%,53%,100%
COc1ccc(-c2nc(-c3nc4cc(Cl)c(F)cc4[nH]3)c3ccccn23)cc1,91%,64.4%,71.6%,58.1%,71.4%,72.2%
CCC(=O)N1C/C(=C/c2ccc(Cl)cc2)C(=O)/C(=C/c2ccc(Cl)cc2)C1,-18.7% (active),-58.6% (active),-63.6% (active),-77.9% (active),-85.4% (active),-89.3% (active)
COc1ccc(/C=C2/CN(C(=O)c3ccc(C)cc3)C/C(=C\c3ccc(OC)cc3)C2=O)cc1,94%,41.3%,71.3%,32.8%,-27% (active),71.3%
CSc1nn(-c2ccccc2)c2ncnc(Oc3ccccc3)c12,94.5%,102%,104%,107%,85.4%,102%
COc1ccc(-c2ccc(-c3ccc(C(=N)N)cn3)o2)cc1,86.3%,26.4%,80.4%,47.3%,45.9%,29.1%
CCOC(=O)N1C/C(=C/c2ccc(F)cc2)C(=O)/C(=C/c2ccc(F)cc2)C1,-44.3% (active),-47.4% (active),-66% (active),-45.9% (active),-83.9% (active),-80.9% (active)
O=C1/C(=C\c2ccc(F)cc2)CN(C(=O)c2ccccc2F)C/C1=C\c1ccc(F)cc1,-43.2% (active),-47.4% (active),-78.3% (active),-72.1% (active),-75% (active),-83.8% (active)
CSc1nn(-c2ccccc2)c2ncnc(Oc3ccc(C)cc3)c12,98%,102%,103%,97.7%,85.3%,99.4%
CC/C(=C(/c1ccc(OCCN(C)C)cc1)c1ccc(OC(=O)CCCCCCCCC(=O)c2c(C)[nH]c(/C=C3\N=C(c4ccc[nH]4)C=C3OC)c2C)cc1)c1ccccc1,69.2%,52.8%,53.8%,-2.49% (active),21.6%,100%
COc1ccc(/C=C2/CN(C(=O)c3ccccc3F)C/C(=C\c3ccc(OC)cc3)C2=O)cc1,37%,-46.2% (active),-42.3% (active),8.16% (active),-62.6% (active),-73.1% (active)
